Screening data: PubChem, several laboratories
The list is not random: actives were taken first. Their share in the collection is about 6.2%.
AHR act – activators of human aryl hydrocarbon receptor; P35869; AHR-responsive luciferase reporter cells, luminescence; activation, % at 5 µM; actives 2.5% (n = 320,000); in the data active = activation above about 47%
AI-2 QS modul – modulates the Vibrio harveyi AI-2 quorum sensing system. Vibrio harveyi JMH597 AI-2 luminescence/OD600 ratio, 9 h; stronger effect = lower value; strain lacks LuxN and CqsS sensors; 0 = neutral-control median. AID 2094. activity change, % at 7.5 µM. actives 0.4% (n = 300,000); in the data active = activity change below about -75%, passing the limit was not always enough;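 note: luminescence divided by OD600 gain over 9 h not by final OD600 alone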
NTR1 agonist – agonists of human neurotensin receptor NTR1; P30989; NTR1-U2OS beta-arrestin-GFP spot imaging, agonist mode; activation, % at 20 µM; actives 0.17% (n = 330,000);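 active = activation at or above 40% of the spot to cytoplasm intensity ratio, with at least 20 cells analyzed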
Target sequence (P30989 whole entry, looked up): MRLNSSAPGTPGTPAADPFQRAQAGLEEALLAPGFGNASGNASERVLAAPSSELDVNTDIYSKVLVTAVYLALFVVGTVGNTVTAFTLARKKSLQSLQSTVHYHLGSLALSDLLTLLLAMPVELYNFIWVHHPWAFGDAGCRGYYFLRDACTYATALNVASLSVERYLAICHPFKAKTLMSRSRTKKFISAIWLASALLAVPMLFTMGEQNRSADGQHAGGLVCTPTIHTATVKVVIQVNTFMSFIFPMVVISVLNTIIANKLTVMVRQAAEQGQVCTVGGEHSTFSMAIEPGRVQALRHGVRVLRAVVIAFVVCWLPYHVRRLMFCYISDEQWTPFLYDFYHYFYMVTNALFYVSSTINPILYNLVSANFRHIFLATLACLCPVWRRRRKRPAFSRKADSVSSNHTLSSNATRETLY
Mot1-301 SUMO – SUMOylation pathway inhibition by Mot1-301 growth rescue | S. cerevisiae Mot1-301 growth rescue, ATP luminescence, 38.5C; percent above DMSO median, 100 means doubled | growth rescue, % at 18.8 µM | actives 1% (n = 320,000) | AID 2716;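 active = every valid replicate shows activation above 250% relative to neutral control wells; inactive = the rest, any valid replicate at or below 250%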
H9c2 protect – protects H9c2 cardiomyocytes from peroxide injury; actives 0.63% (n = 360,000); protection from H2O2 cell death, % at 20 µM; AID 588492; H2O2 injury protection, ATPLite, 2 h;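 active = compounds giving at least 50% protection of heart cells from peroxide-induced death in the single-dose screen, raw or plate-pattern-corrected value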
GRIN3A LBD mod – modulators (binders) of human NR3A ligand-binding domain; NR3A LBD differential scanning fluorimetry, Tm shift; 0% = protein alone, 100% = glycine-bound protein; actives 2.5% (n = 340,000); Tm shift relative to glycine control, % at 25 µM;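 active = melting temperature shift of at least 10% of the positive control shift, at one fixed dose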
Numbers stand for hits.

O=[N+]([O-])c1ccc(NN=Cc2ccccc2O)nc1 was read as H9c2 protect inactive and GRIN3A LBD mod 26.
Screening CC(=O)c1ccc(C(=O)Nc2sc3c(c2C(N)=O)CCN(Cc2ccccc2)C3)cc1 returned AHR act inactive, AI-2 QS modul inactive, NTR1 agonist inactive, Mot1-301 SUMO inactive and H9c2 protect inactive.
Screening COc1ccc(CCC(=O)Nc2ccc(S(=O)(=O)N3CCCC3)cc2)cc1OC returned AHR act inactive, NTR1 agonist inactive, Mot1-301 SUMO inactive, H9c2 protect inactive and GRIN3A LBD mod inactive.
For COc1ccc(Cl)cc1C(=O)NNC(=O)c1nn(C)c(=O)c2ccccc12 the results were AHR act 66, NTR1 agonist inactive, Mot1-301 SUMO inactive, H9c2 protect inactive and GRIN3A LBD mod inactive.
For O=Nc1c2nc3ccccc3n(O)c-2c2ccccc12 the results were AHR act 101, AI-2 QS modul inactive, NTR1 agonist inactive, Mot1-301 SUMO inactive and H9c2 protect inactive.
Screening Cc1ccnc(NC(=O)c2sc3ccccc3c2Cl)c1 returned AHR act inactive, AI-2 QS modul inactive, NTR1 agonist inactive, Mot1-301 SUMO inactive, H9c2 protect inactive and GRIN3A LBD mod inactive.
O=C(COC(=O)C1CCN(S(=O)(=O)c2ccc(Cl)c(C(F)(F)F)c2)CC1)NCc1ccco1 was read as AHR act inactive, AI-2 QS modul inactive, NTR1 agonist inactive, Mot1-301 SUMO inactive, H9c2 protect inactive and GRIN3A LBD mod inactive.
For O=C(NCc1cccnc1)NC1(C(F)(F)F)Oc2ccc(Cl)cc2O1 (centres undefined) the results were AHR act inactive, AI-2 QS modul inactive, NTR1 agonist inactive, Mot1-301 SUMO inactive, H9c2 protect 58 and GRIN3A LBD mod inactive.
Screening O=[N+]([O-])c1cccc(-c2csc(N/N=C/c3cccc(O)c3)n2)c1 returned AHR act 73.5, AI-2 QS modul inactive, NTR1 agonist inactive, Mot1-301 SUMO inactive, H9c2 protect inactive and GRIN3A LBD mod 23.8.
Cc1ccc(NC(=O)CSc2nc3c([nH]c4ccccc43)c(=O)n2C)cc1 was read as AHR act 60, AI-2 QS modul inactive, NTR1 agonist inactive, Mot1-301 SUMO inactive, H9c2 protect inactive and GRIN3A LBD mod inactive.
COc1ccc(N(C)S(=O)(=O)c2cccc(C(=O)Nc3cccc(C(=O)NC4CC4)c3)c2)cc1 was read as AHR act inactive, NTR1 agonist inactive, Mot1-301 SUMO inactive, H9c2 protect inactive and GRIN3A LBD mod inactive.
`COc1ccc(OC)c(NC(=O)c2cc(-c3ccc(C)cc3O)n[nH]2)c1` gave AHR act inactive, AI-2 QS modul inactive, NTR1 agonist inactive, Mot1-301 SUMO inactive, H9c2 protect inactive and GRIN3A LBD mod 27.7.
`O=C(COC(=O)C12CC3CC(CC(C3)C1)C2)Nc1nc2c(F)c(F)c(F)cc2s1` gave AHR act inactive, AI-2 QS modul inactive, NTR1 agonist inactive, Mot1-301 SUMO inactive, H9c2 protect inactive and GRIN3A LBD mod 28.6.
`O=C(O)C1C2CCC(O2)C1C(=O)Nc1ccc(F)c(Cl)c1` (centres undefined) gave AHR act inactive, AI-2 QS modul inactive, NTR1 agonist inactive, Mot1-301 SUMO inactive, H9c2 protect inactive and GRIN3A LBD mod inactive.
CCN(CC)S(=O)(=O)c1cc(NC(=O)c2ccc(-n3cncn3)c([N+](=O)[O-])c2)ccc1C was read as AHR act inactive, AI-2 QS modul inactive, NTR1 agonist inactive, Mot1-301 SUMO inactive, H9c2 protect inactive and GRIN3A LBD mod inactive.
`Cc1nc(NCCCn2ccnc2)c2ccccc2n1` gave AHR act 57.2, AI-2 QS modul inactive, NTR1 agonist inactive, Mot1-301 SUMO inactive, H9c2 protect inactive and GRIN3A LBD mod inactive.
`Cc1ccc2c(c1)[nH]c1c(=O)n(CCCN3CCOCC3)cnc12` gave AHR act inactive, AI-2 QS modul inactive, NTR1 agonist inactive, Mot1-301 SUMO inactive, H9c2 protect inactive and GRIN3A LBD mod inactive.
`CCCCOP(=O)(OCCCC)C(Nc1ccccc1)c1ccc2c(c1)OCO2` (centres undefined) gave AHR act inactive, AI-2 QS modul inactive, Mot1-301 SUMO inactive, H9c2 protect inactive and GRIN3A LBD mod 14.
For O=C(Nc1ccccc1)Nc1cccc2cccnc12 the results were AHR act 70.9, AI-2 QS modul inactive, NTR1 agonist inactive, Mot1-301 SUMO inactive, H9c2 protect inactive and GRIN3A LBD mod 13.4.
Screening O=C(Cc1c[nH]c2ccccc12)Nc1nc2ccccc2[nH]1 returned AHR act 91.3, AI-2 QS modul inactive, NTR1 agonist inactive, Mot1-301 SUMO inactive, H9c2 protect inactive and GRIN3A LBD mod inactive.
For Cc1cccc(C(=O)OC2CCOC2=O)c1C (centres undefined) the results were AHR act inactive, AI-2 QS modul inactive, NTR1 agonist inactive, Mot1-301 SUMO inactive, H9c2 protect inactive and GRIN3A LBD mod inactive.
COc1ccc(Cl)cc1NC(=S)NC1CCCC1 was read as AHR act inactive, AI-2 QS modul inactive, NTR1 agonist inactive, Mot1-301 SUMO inactive, H9c2 protect inactive and GRIN3A LBD mod inactive.
Screening CSc1ncc(Cl)c(C(=O)Nc2cccc(Cl)c2)n1 returned AHR act 55, AI-2 QS modul inactive, NTR1 agonist inactive, Mot1-301 SUMO inactive, H9c2 protect inactive and GRIN3A LBD mod inactive.
`CC(C)C[C@H](NC(=O)c1nc[nH]c1C(=O)N[C@@H](CC(C)C)C(=O)OC(C)(C)C)C(=O)OC(C)(C)C` gave AHR act inactive, AI-2 QS modul inactive, NTR1 agonist inactive, Mot1-301 SUMO inactive, H9c2 protect inactive and GRIN3A LBD mod inactive.
For CCOC1=C2CN(S(=O)(=O)c3ccc(C)cc3)[C@H](c3ccccc3)C[C@@H]2N(S(=O)(=O)c2ccc(Br)cc2)[C@H](c2ccccc2)C1 the results were H9c2 protect inactive.
CCN(C(=O)COC(=O)c1ccc(-n2c(C)ccc2C)cc1)c1c(N)n(Cc2ccccc2)c(=O)[nH]c1=O was read as H9c2 protect inactive and GRIN3A LBD mod inactive.
For CC(=O)c1sc(N/N=C\c2ccc(N(C)C)cc2)nc1C the results were AHR act 57, AI-2 QS modul inactive, NTR1 agonist inactive, Mot1-301 SUMO inactive, H9c2 protect inactive and GRIN3A LBD mod inactive.
For O=C(NCCCn1ccnc1)Nc1cccc(Cl)c1 the results were AHR act 60, AI-2 QS modul inactive, NTR1 agonist inactive, Mot1-301 SUMO inactive, H9c2 protect inactive and GRIN3A LBD mod inactive.
For O=C(Cn1cnc2c(NCc3ccccc3)ncnc21)NCc1ccc2c(c1)OCO2 the results were NTR1 agonist inactive, H9c2 protect inactive and GRIN3A LBD mod inactive.
